Vaccinia mCherry = qHTS for Stage-Specific Inhibitors of Vaccinia Orthopoxvirus: mCherry Reporter Primary qHTS; Potency, µM (doses to about 36.5 µM), for the others: at the top dose activity change, negative = inhibition, hits mostly inhibitors; AID 720579, 2013; 0.63% of 310,000 active; Vaccinia virus mCherry reporter infection, fluorescence; calls by dose curve; tested in A549 cells; note: nearly all actives have a fitted effect of over 35% in size
Vaccinia Venus = qHTS for Stage-Specific Inhibitors of Vaccinia Orthopoxvirus: Venus Reporter Primary qHTS | AID 720580, 2013 | Vaccinia virus Venus reporter expression, fluorescence | 0.46% of 330,000 active | Potency, µM (doses to about 36.5 µM), for inactives: top-dose activity change, negative = inhibition, usual class: inhibitors; calls by dose curve; tested in A549 cells; note: nearly all actives have a fitted effect of over 30% in size
Pf growth 48h = Primary qHTS for delayed death inhibitors of the malarial parasite plastid, 48 hour incubation. P. falciparum luciferase growth in erythrocytes, 48 h. Potency, µM (series often up to 28.7 µM), for inactives: at the top dose activity change, negative = inhibition, usual class: inhibitors. 5.9% of 310,000 active. AID 504832, 2011
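Cell-based growth assay: transgenic P. falciparum expressing firefly luciferase, cultured in red cells within RPMI 1640 containing 0.5% w/v Albumax, 24 mM bicarbonate and gentamycin. A drop in luciferase activity indicates inhibition.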
AMA1 RON2 block = qHTS for Inhibitors of AMA1-RON; Towards Development of Antimalarial Drug Lead: Primary Screen; Plasmodium falciparum AMA1 (3D7) - RON2 peptide interaction; AlphaScreen AMA1-biotinylated RON2 peptide binding; Potency, µM (highest dose often 58.2 µM), for the others: at the highest dose activity change, negative = inhibition, actives largely listed as inhibitors; 0.2% of 360,000 active; AID 720542, 2013;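 note: 0% = vehicle wells and -100% = peptide control; nearly all actives have a fitted effect of over 45% in size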
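AMA1 (3D7) with his tag at 25 nM final met compounds first, then biotinylated RON2 peptide at 25 nM; detection used donor plus acceptor beads, 10 µg/mL apiece, read by AlphaScreen after 30 min at room temperature.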
Pf growth 96h = Primary qHTS for delayed death inhibitors of the malarial parasite plastid, 96 hour incubation; P. falciparum luciferase reporter growth, 96 h; Potency, µM (series often up to 28.7 µM), for the others: at the highest dose activity change, negative = inhibition, most hits filed as inhibitors; 6.9% of 320,000 active; AID 504834, 2011
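P. falciparum expressing integrated firefly luciferase, in erythrocytes at 2% hematocrit, 0.05% parasitemia, incubated with compounds 96 h at 37 C, 5% CO2. Growth inhibition read as loss of luminescence; two-generation exposure targets delayed-death apicoplast inhibitors.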
* = called active by the depositor; i = inactive; ? = inconclusive; / = no result shown; [ ] = another dose, or the depositor's remark. This is a sample that favours compounds with a hit; in the whole collection about 8.7% have one here. Unless noted, calls come from the whole dose curve; as a rule, active = well fitted curve in the direction sought with a large enough effect; inconclusive = small, poorly fitted or top-dose-only effect, or another doubt; inactive = no such curve, though single readings can be large; an effect the other way counts as inactive or inconclusive. Unless noted, % is set by controls: 0 for no effect and ±100 for the full control effect; potency is the fitted concentration of half-maximal effect.

SMILES	Vaccinia mCherry	Vaccinia Venus	Pf growth 48h	AMA1 RON2 block	Pf growth 96h
O=C(c1cc(C(=O)NCCc2ccccc2)c(=O)n(CCc2ccccc2)c1)c1cc(Cl)ccc1O	0%	-14%	0.83µM*	5%	0.41µM*
Cc1ccc(-c2nsc(NC(=O)c3oc4cc(C)c(Cl)cc4c3C)n2)cc1	-6%	-1%	/	/	/
CNS(=O)(=O)c1cn(CC(=O)N2CCN(c3ccc(Cl)cc3)CC2)cc1S(=O)(=O)NC	-15%	3%	/	/	/
Cc1ncc2c(c1CNC(=O)CN1CCCC1)CCN(C(=O)c1ccc(F)cc1F)C2	-7%	13%	/	/	/
Cc1ccc(-c2nc3scc(CCNC(=O)Cc4ccc(Cl)cc4)n3n2)cc1	-13%	-14%	/	/	/
COc1ccc(Cl)cc1NC(=O)c1cc2c(=O)n3ccccc3nc2s1	-7%	-8%	/	/	/
CCc1ccc(C(=O)c2cn(CC(=O)Nc3cc(OC)ccc3OC)c3ccc(C)cc3c2=O)cc1	-16%	-11%	/	/	/
CC(=O)c1ccc(OCCCC(=O)Nc2ccc(Cl)c(S(=O)(=O)N3CCOCC3)c2)cc1	/	/	/	-4%	/
COC(=O)c1ccc(N=CC2=C(O)CC(c3ccccc3)CC2=O)cc1 (configuration not stated)	i	-9%	11%	4%	32%
CCS(=O)(=O)N1CCC(C(=O)NCCCN2CCC(Cc3ccccc3)CC2)CC1	-13%	3%	-2%	-4%	9.3µM*
CCC(C)C(NC(=O)C1CCC(=O)N1C(=O)OCc1ccccc1)C(=O)NC(Cc1ccccc1)C(N)=O (configuration not stated)	i	-13%	2%	9%	37%
COc1ccccc1-c1cc(C(=O)N2CCN(c3ccc(F)cc3)CC2)no1	-2%	-11%	35%	-19%	8.3µM*
CCN(CC)CCN1C(=O)C2C3c4ccccc4C(c4ccccc43)C2C1=O (configuration not stated)	-20%	-15%	?	-3%	5.2µM*
CC(C)S(=O)(=O)N1CCN(c2ccnc3cc(Cl)ccc23)CC1	-7%	-12%	5.2µM*	-17%	9.3µM*
N/C(=N\OC(=O)N1CCOCC1)c1ccccc1	i	-26%	6.6µM*	8%	8.3µM*
COc1ccc([C@H]2CC(=O)C=C(c3ccc(CNC(=O)OC(C)(C)C)cc3)C2)cc1	?	?	12µM*	-11%	5.9µM*
COc1ccccc1NC(=O)CC1Nc2ccccc2NC1=O (configuration not stated)	/	/	3.7µM*	6%	/
COc1ccc(NS(=O)(=O)c2ccc3oc(SC(C)C(N)=O)nc3c2)cc1 (configuration not stated)	?	?	2.3µM*	17%	4.7µM*
NC(=O)CSc1nnc(-c2ccc(S(=O)(=O)N3CCCC3)cc2)o1	?	3.2µM*	-1%	8%	?
CN(CC(=O)Nc1cccc(F)c1)C(=O)c1cc(-c2cccs2)nn1-c1ccccc1	-6%	-21%	-2%	-20%	7%
CCn1cc(CN2CCc3c([nH]c4ccccc34)C2c2ccc(F)c(OC)c2)c(C)n1 (configuration not stated)	?	-14%	12µM*	-9%	?
Cc1c(Cl)cccc1NC(=O)CN1C(=O)COc2ccc(S(=O)(=O)N3CCOCC3)cc21	-9%	-11%	/	/	/
COc1cccc(-c2nc(C(N)=O)c3[nH]c(=O)n(-c4cccc(Cl)c4)c3n2)c1OC	-7%	-6%	15µM*	14%	?
CCC(=O)N(C1=C(NC(C)C)C(=O)c2ccccc2C1=O)C(C)C	/	/	0.13µM*	0%	0.066µM*
COc1ccc(Br)cc1/C=C/c1ccc2cccc(O)c2n1	-24%	-22%	2.1µM*	72%	?
SMILES	Vaccinia mCherry	Vaccinia Venus	Pf growth 48h	AMA1 RON2 block	Pf growth 96h
COc1cc(N(C)C)c(OC)cc1/C=C/c1ccnc2ccccc12	-28%	23%	/	/	/
COc1ccccc1C(=O)OCC(=O)Nc1cc(S(=O)(=O)N2CCOCC2)ccc1N1CCCC1	-5%	-13%	0%	0%	2%
O=C(Nc1ccccc1N1CCOCC1)c1cccc([N+](=O)[O-])c1	-14%	-2%	27%	1%	?
Cc1cc(N/N=C/c2ccccc2Cl)nc(NCc2ccccc2)n1	13µM*	?	1.5µM*	-21%	?
Cc1ccc(CNC(=O)C(=O)NCCC2CCCCN2S(=O)(=O)c2ccccc2)cc1 (configuration not stated)	-15%	-28%	-32%	-1%	?
Cc1ccc(NC(=O)COc2ccccc2)cc1S(=O)(=O)N1CCCCCC1	-13%	-24%	?	3%	?
CCc1nc2ccccc2c(C(=O)OCC(=O)N(CCOC)c2c(N)n(Cc3ccccc3)c(=O)[nH]c2=O)c1C	-21%	-19%	13µM*	0%	?
COCCCn1c(C2CCCCC2)nc2oc3cc(OC)ccc3c(=O)c2c1=O	/	/	?	2%	0.93µM*
O=[N+]([O-])c1cccc(S(=O)(=O)Nc2nc3ccccc3nc2Nc2cccc(S(=O)(=O)N3CCCCC3)c2)c1	/	/	15µM*	-6%	5.2µM*
CO/N=C(\C(=O)N[C@@H]1C(=O)N2C(C(=O)O)=C(CSc3nc(=O)c(O)nn3C)CS[C@H]12)c1csc(N)n1	-14%	?	/	/	/
O=C(CCCn1c(=S)[nH]c2ccccc2c1=O)NC1CCCC1	/	/	0%	8%	0.52µM*
COC(=O)CN1C(c2ccc(OC)cc2)=Nc2ccc(Cl)cc2C1c1ccccc1 (configuration not stated)	-6%	-1%	15µM*	14%	10µM*
Cc1ccc(NC(=O)CN2C(=O)C(c3ccccc3)=NC2(C)C)cc1C	-17%	-11%	/	/	/
COc1ccc(OC)c(C(=O)CSc2nccc(-c3ccc(Br)cc3)n2)c1	-2%	-14%	12µM*	-3%	?
CCCCC(=O)Nc1nc(C)c(-c2csc(Nc3ccccc3OC)n2)s1	?	?	?	6%	?
CCOc1ccc(-c2nn(-c3ccccc3)cc2C2NC(=O)NC(C)=C2C(=O)OC(C)C)cc1C (configuration not stated)	7%	-4%	/	/	/
CCN1CCN(Cc2ccc(NC(=O)c3cc(NC(=O)c4cncc(-c5ccc(C#N)cc5)c4)cc(OC)c3)cc2C(F)(F)F)CC1	?	-22%	0.47µM*	?	0.1µM*
CN(C)S(=O)(=O)N(CC(=O)Nc1ccc(Br)cc1F)c1ccccc1	-14%	-6%	/	/	/
COc1ccc(NC(=S)NC(NC(=O)c2cccc(C)c2)C(Cl)(Cl)Cl)c([N+](=O)[O-])c1 (configuration not stated)	?	?	3.3µM*	7%	-19%
CCOc1ccc(NC(=O)COc2nsnc2N2CCCCC2)cc1	/	/	-5%	-8%	12µM*

Assay outcomes deposited in PubChem by National Center for Advancing Translational Sciences (NCATS).
